# An excerpt weighted towards active compounds, which were near 13% of everything screened.
# Pf growth 96h – Primary qHTS for delayed death inhibitors of the malarial parasite plastid, 96 hour incubation | AID 504834, 2011 | P. falciparum luciferase reporter growth, 96 h | 320,000 compounds, 6.9% hits | Potency, µM (highest dose often 28.7 µM), for inactives: at the top dose activity change, negative = inhibition, hits mostly inhibitors; also: potency is read from the fitted curve at half-maximal effect
#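 Cell-based qHTS: luciferase-tagged P. falciparum in erythrocytes (2% hematocrit, 0.05% parasitemia final) incubated with compounds for 96 hours, 37 C, 5% CO2; luciferase detection reagent then added and luminescence measured.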
# HCV inh – qHTS Assay for Inhibitors of Hepatitis C Virus (HCV); Huh7.5.1 HCVcc-Cre infection, luciferase reporter, 44 h; Potency, µM (doses to about 41.8 µM), without a hit: at the highest dose activity change, negative = inhibition, usual class: inhibitors; 340,000 compounds, 3.4% hits; AID 651820, 2012; also: potency is read from the fitted curve at half-maximal effect
#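 A cell-based infection assay in which seeded cells (1,000 per well) receive test compound after 4 h, are inoculated with HCVcc-Cre at approximately 0.5 moi, and are incubated 44 h before luminescence detection.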
# HCMV inh – qHTS Assay for inhibitors of the human cytomegalovirus (HCMV); HFF cells, HCMV-luciferase reporter, 72 h; active compounds read low; activity change, negative = inhibition, % at 57.5 µM; 410,000 compounds, 4.5% hits; AID 1259415, 2018; in the data active = activity change below about -60%; inconclusive = no clear call, values can overlap the other calls; inactive = above about -39%
#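 HFF cells seeded 16 h at 37C, treated with compounds, infected with luciferase-reporter HCMV at MOI 1 PFU/cell; luciferase read at 72 h post infection, normalized to buffer-only and Salinomycin controls.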
# Pf growth 48h – Primary qHTS for delayed death inhibitors of the malarial parasite plastid, 48 hour incubation | 310,000 compounds, 5.9% hits | AID 504832, 2011 | P. falciparum luciferase growth in erythrocytes, 48 h | Potency, µM (top dose mostly 28.7 µM), for inactives: at the highest dose activity change, negative = inhibition, most hits filed as inhibitors; also: potency is read from the fitted curve at half-maximal effect
#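 Firefly luciferase activity from engineered P. falciparum reports growth; inhibitors lower the luminescent signal. Cultures contained 2% hematocrit erythrocytes at 0.1% final parasitemia.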
# Active calls of the source: *; ? = inconclusive; . = not tested or not shown; + = active, no number; [ ] = remark or other dose. Unless noted, calls follow the shape of the dose curve; as a rule, active = well fitted inhibition curve with a large enough effect; inconclusive = small, poorly fitted or top-dose-only effect, or another doubt; inactive = no such curve, though single readings can be large or run the other way. % is scaled to controls: 0 for no effect and ±100 for the full control effect.
SMILES,Pf growth 96h,HCV inh,HCMV inh,Pf growth 48h
CCC(C)Nc1nc(CN2CCOCC2)nc2sc3c(c12)CCC3 (configuration not stated),9.28µM*,?,-13.3,.
COc1ccc(NC(=O)CCc2c(C)nn(-c3ccc(N4CCCCC4)nn3)c2C)cc1Cl,.,.,151.7,.
COc1ccc2c(Sc3ccc(C)cc3)c(C(=O)NCc3ccc(F)cc3)[nH]c2c1,.,.,-15.9,.
O=C(O)CN1C2=NCCCN2c2ccccc21,27.0%,10.0%,-24.4,14.5%
O=C(Nc1ccc(CN2CCOCC2)cc1)c1cc2ccccc2o1,.,35.5µM*,20.6,21.3%
CC(C)C(=O)NC(Nc1cccc([N+](=O)[O-])c1)C(Cl)(Cl)Cl (configuration not stated),22.7%,11.7%,-19.9,1.85µM*
CCCC(O)(CCN1CCOCC1)c1ccc(Cl)cc1 (configuration not stated),-13.9%,3.1%,5.4,-11.6%
CCOc1ccc2[nH]c3c(=O)n(CCc4ccc(OC)cc4)cnc3c2c1,26.5%,4.7%,7.4,-9.0%
COc1cc(Cn2c(=O)sc3ccccc32)ccc1OCCC(C)C,.,.,15.5,.
CCOC(=O)c1ccc(-n2c(-c3ccc(C)cc3)c(C)n3c4c(=O)n(C)c(=O)n(C)c4nc23)cc1,.,.,-3.4,.
Brc1ccc(CN2C3=NCCCN3c3ccccc32)cc1,130.6%,?,?,11.7µM*
COc1ccc(OC)c(CNC(=O)CCCn2ccc3cc(S(=O)(=O)N4CCCC4)ccc32)c1,-16.1%,10µM*,-37.6,?
COc1ccc(CC(C#N)(CO)c2nc3ccccc3[nH]2)cc1 (configuration not stated),2.33µM*,-15.4%,12.7,?
Nc1nonc1-n1nnc(C(=O)N/N=C/c2ccccc2Cl)c1-c1ccc2c(c1)OCO2,0.657µM*,-4.9%,0.0,2.94µM*
Cc1ccccc1NC(=O)C1CCN(C(=O)c2cnn(-c3ccccc3)c2-n2cccc2)CC1,.,.,-14.1,.
Cc1cc(C)c2c(c1)[C@@H]1C=CC[C@@H]1[C@H](c1ccc(S(=O)(=O)N3CCOCC3)cc1)N2,7.7%,?,32.6,10.4µM*
COC(=O)c1cccc(Nc2c(-c3ccc(OC)cc3)nc3nc[nH]n23)c1,.,.,82.5,.
N#C/C(=C/c1ccc(N2CCCCC2)o1)C(=O)Nc1ccc(Cl)cc1,63.6%,?,24.4,86.7%
Cc1cccc(-c2noc(CN(C(=O)c3ccc(C)c(C)c3)C(C)C)n2)c1,.,.,-94.6*,.
Cc1ccc(C)c(-n2sc3ccc(F)cc3c2=O)c1,1.47µM*,?,-86.8*,2.08µM*
CCCN(C)C1CN(Cc2cn(Cc3cccc(C(F)(F)F)c3)nn2)S(=O)(=O)C1 (configuration not stated),.,.,-99.6*,.
CCOC(=O)C1CCN(C(=O)C2CCN(C3=NS(=O)(=O)C(c4ccc(C)c(C)c4)=C3C)CC2)CC1,.,.,-0.7,.
CCOc1cc2[nH]c(=S)n(C3CC3)c(=O)c2cc1OCC,?,-18.7%,-3.0,-8.1%
O=C(CSCc1cc(=O)c2cc(F)ccc2[nH]1)Nc1ccccc1Cl,.,.,-3.1,.
Cc1ccc(OCC(=O)Nc2cc(C(=O)O)cc(C(=O)O)c2)cc1C,-14.7%,-3.3%,-64.5*,8.3%
SMILES,Pf growth 96h,HCV inh,HCMV inh,Pf growth 48h
CCc1ccccc1NS(=O)(=O)c1ccc2[nH]cc(C(=O)N(CC)Cc3ccccc3)c(=O)c2c1,.,.,11.5,.
Cc1ccsc1/C=N/NC(=O)c1nnn(-c2nonc2N)c1-c1ccc2c(c1)OCO2,0.131µM*,7.4%,0.0,3.29µM*
COc1ccc(C(=O)n2cc(C(=O)c3cc(C)ccc3O)cn2)cc1,-29.9%,8.4%,-66.9*,17.5%
O=C(Nc1ccccc1)c1cccc(S(=O)(=O)NC2CCCC2)c1,11.7µM*,-20.4%,-7.7,13.1%
Cc1ccc(-n2c(SCC(=O)NCc3ccco3)nc3nc4c(cc3c2=O)COC(C)(C)C4)cc1,-10.7%,14.5%,18.1,9.28µM*
COc1ccc2c(C)c(CC(=O)NCc3ccccc3Cl)c(=O)oc2c1OC,.,.,-7.0,.
Cn1cc(-c2cc3n(n2)CCC(=O)N3CC(=O)NCc2ccc(Cl)cc2)c2ccccc21,.,.,-1.9,.
Cc1ncc(S(=O)(=O)c2ccccc2)c(-c2ccccc2)n1,3.4%,16.4%,-17.8,.
CCOc1ccc(C(C(=O)NCC2CCCO2)N(CCc2cccc(C)c2)C(=O)c2snc(C(N)=O)c2N)cc1 (configuration not stated),-0.8%,?,?,9.28µM*
Cc1ccc(N2C=Nc3ccc(C)c4nc(C)cc2c34)cc1,63.6%,1.2%,-33.7,9.28µM*
COc1ccc(C2c3ccc4ccccc4c3Oc3ncn(Cc4ccco4)c(=N)c32)cc1OC (configuration not stated),?,?,-6.0,13.1µM*
CNS(=O)(=O)c1cccc(C(=O)OCC(=O)NCCCc2ccccc2)c1,40.4%,7.4%,43.8,4.5%
Cc1ccc(N(CC(=O)Nc2ccc(Cl)cc2)S(=O)(=O)c2cccc3nonc23)cc1,.,.,1.6,.
CNC(=S)NCCCc1ccccc1,5.22µM*,8.9%,-32.8,-2.5%
Cc1cccc(Cn2c(=O)n(Cc3ccccc3)c(=O)c3sc4ccccc4c32)c1,.,.,-35.7,.
CCC(=O)N1c2ccccc2CC1C(=O)NCCN1CCN(c2cccc(C(F)(F)F)c2)CC1 (configuration not stated),.,.,-14.9,.
CNS(=O)(=O)c1cccc(C(=O)OCC(=O)c2ccc(S(=O)(=O)N3CCCCC3)cc2)c1,?,-0.2%,-8.1,13.1µM*
O=[N+]([O-])c1ccc(Oc2ccc(F)cc2)c2ccncc12,.,?,-68.2*,9.28µM*
CCN(Cc1ccccc1)C(=O)Cn1c(=O)n(-c2ccc(Cl)c(Cl)c2)c(=O)c2c(C)c(C(=O)N(C)C)sc21,.,.,-20.6,.
O=[N+]([O-])c1cccnc1N1CCC(c2cc(-c3cccc(C(F)(F)F)c3)n[nH]2)CC1,-89.6%,?,-30.5,.
N=c1ccn2c(n1)O[C@H]1[C@@H](CO)[C@H](O)O[C@H]12,46.8%,?,-98.0*,-14.0%
CC(=O)Nc1nonc1-c1nc2ccccc2n1CCC#N,-17.7%,-7.0%,-20.1,4.5%
Nc1nonc1-n1nnc(C(=O)N/N=C/c2ccncc2)c1-c1cccs1,-13.0%,12.3%,+,-2.7%
CN1CCN(C(=O)c2ccc(Cl)c(S(=O)(=O)N3CCCCCC3)c2)CC1,-20.0%,-4.3%,-9.2,0.0%
COc1ccc(CNC(=O)c2cc3c(C)nc4ccccc4c3o2)c(OC)c1,-16.1%,3.16µM*,.,.
O=C(Nc1cc(Cl)ccc1N1CCOCC1)c1ccc(Br)o1,-2.2%,5.3%,.,184.0%
Cc1ccc(CNC(=O)Cc2c(C(=O)O)c(C)cn2C)cc1,.,.,11.8,.
CCOC(=O)c1c(C)n(-c2ccc(C)cc2)c2c(C(C(C)=O)C(=O)O)c(Br)c(O)c(O)c12 (configuration not stated),.,11.2µM*,?,?
C#CCCC/C(=C\C(=O)N(C)[C@H](C(=O)N(C)[C@H](C(=O)N(C)[C@H](C(=O)N(C)[C@H](C(N)=O)C(C)C)C(C)C)C(C)C)C(C)C)OC,.,-23.1%,3.0,.
O=C1C=C(c2cccc(Br)c2)C[C@@H](c2ccc(Cl)cc2)C1,.,?,0.8,.
